Measured values from PubChem BioAssay AID1626 (SRMLSC, 2009).
In all, about 220,000 compounds went through this assay and about 2,000 (0.91%) were called active. Inconclusive results (about 2%) are left out. Only a sample is shown. Potency and affinity values are given separately. A number with no mark means an inactive call. No stated cut-off is given here; in the data, inconclusive means inhibition above about 80% without an active follow-up result; inactive means below that; test concentration not stated here.

Assay: M. tuberculosis H37Rv growth inhibitors, H37Rv strain (AID 1626);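 further: bacteria incubated seven days before Alamar blue readout; 0% = bacteria only wells and 100% = bacteria with antibiotic wells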
Details: stronger effect = higher value, concentration not given here

Question: For O=[N+]([O-])c1ccc(C2CCCC/C2=N/OCc2ccccc2F)c([N+](=O)[O-])c1 (configuration not stated), which inhibition is on record?
Answer: 0.93%

Question: With CC1CC(=O)c2cnc(Nc3cccc(C(F)(F)F)c3)nc2C1 (configuration not stated) as the molecule, how does the inhibition read?
Answer: 2.97%

Question: Which inhibition does the source give for O=C(Cn1nc(-c2ccccc2)c2ccccc2c1=O)NCC1CCCO1 (configuration not stated) here?
Answer: 8.76%

Question: Which inhibition does the source give for Cc1ccc(-n2c(C)cc3c2CCCC3=O)cc1 here?
Answer: -0.32%

Question: For COC(=O)c1ccc(C(C(=O)NC2CCCCC2)N(C(=O)Cc2cccs2)C2CC2)cc1 (configuration not stated), which inhibition is on record?
Answer: -2.62%

Question: For COc1ccc(CCNC(=O)C2CCN(c3ccc(N4CCOCC4)nn3)CC2)c(OC)c1, which inhibition is on record?
Answer: 6.05%

Question: Which inhibition does the source give for c1cnc2nc(-c3ccc4c(c3)OCO4)cn2c1 here?
Answer: -8.76%

Question: For COc1ccc(-c2nc3ncccn3c2Br)cc1, which inhibition is on record?
Answer: -1.31%

Question: For CC(NC(=O)COC(=O)Cc1ccsc1)c1ccccc1 (configuration not stated), which inhibition is on record?
Answer: -0.56%

Question: Which inhibition does the source give for O=C(NCc1ccccc1)N(Cc1cc2cc3c(cc2[nH]c1=O)OCCO3)CC1CCCO1 (configuration not stated) here?
Answer: -1.33%

Question: For CC1CCN(Cc2c(C#N)c3ccccc3n2C)CC1, which inhibition is on record?
Answer: -4.52%

Question: For Cc1nc(Nc2ccccc2)sc1C(=O)Nc1ccccc1, which inhibition is on record?
Answer: 21.1%

Question: For Cc1nc(Nc2c(Cl)cccc2Cl)sc1C(=O)Nc1ccccc1, which inhibition is on record?
Answer: 10.3%

Question: Which inhibition does the source give for O=C(OCC(=O)c1ccc[nH]1)c1ccc(S(=O)(=O)N2CCCCC2)cc1 here?
Answer: -10.2%

Question: Which inhibition does the source give for S=c1[nH]nc(COc2ccccc2)n1/N=C/C=C/c1ccccc1 here?
Answer: 12.1%

Question: For CCN(CC)C(=O)N1CCN(S(=O)(=O)c2ccc(C)cc2)CC1, which inhibition is on record?
Answer: -9.01%

Question: Which inhibition does the source give for O=C(COc1ccccc1)Nn1c(-c2ccccc2)nc2ccccc2c1=O here?
Answer: -3.31%

Question: Which inhibition does the source give for O=C(N/N=C/c1ccncc1)c1ccc(NS(=O)(=O)c2cccs2)cc1 here?
Answer: -0.88%

Question: With COc1ccc(N2CCN(c3cnc4ccccc4n3)CC2)cc1 as the molecule, how does the inhibition read?
Answer: -9.34%

Question: Which inhibition does the source give for c1ccc(N2CCN(c3cnc4ccccc4n3)CC2)cc1 here?
Answer: 5.67%

Question: With CC(C)C(NS(=O)(=O)c1cccc2nsnc12)C(=O)NCCC1=CCCCC1 (configuration not stated) as the molecule, how does the inhibition read?
Answer: -3.27%

Question: With Cc1[nH]c2ccccc2c1C(C[N+](=O)[O-])c1cccc(O)c1 (configuration not stated) as the molecule, how does the inhibition read?
Answer: 6.89%

Question: For O=c1[nH][nH]c(-c2ccccc2O)c1C(C[N+](=O)[O-])c1ccccc1 (configuration not stated), which inhibition is on record?
Answer: 6.94%

Question: Which inhibition does the source give for Cc1cc(O)c(C(C[N+](=O)[O-])c2ccc(Cl)cc2Cl)c(=O)o1 (configuration not stated) here?
Answer: 2.19%

Question: For Cc1[nH]n(-c2ccccc2)c(=O)c1C(C[N+](=O)[O-])c1ccccc1Cl (configuration not stated), which inhibition is on record?
Answer: 3.54%

Question: With Cc1cc(O)c(C(C[N+](=O)[O-])c2ccc(Cl)cc2)c(=O)o1 (configuration not stated) as the molecule, how does the inhibition read?
Answer: 6.11%

Question: Which inhibition does the source give for Cc1ccc(C(C[N+](=O)[O-])c2c(-c3ccccc3O)[nH][nH]c2=O)cc1 (configuration not stated) here?
Answer: 4.79%
